Measurements from the supplement of paper PMC4894684.
Counter-ions that a name gives are not always drawn. ± gives the standard deviation of the averaged measurements.

Each compound was assayed on Toxoplasma gondii RH (in HFF) (assay: parasite growth relative to the screen mean (all compounds = 100%); higher = less inhibition of parasite growth). Conditions: 5 µM; 72 h; oxygen 21 %.
How it was run: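 Growth values are relative to the mean of the whole screen and averaged over duplicate screens, with all compounds together set to 100%. Parasites (RH β-Gal–GFP Toxoplasma, MOI 1:5) were added within 2 h of pinning compounds at 5 µM final onto confluent human foreskin fibroblasts and grown 72 h at 21% O2. Parasite number came from CPRG β-Gal readings against in-plate standard curves.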

O=C(OCCN1CCOCC1)C1(c2ccccc2)CCCCC1 [PRE-084 hydrochloride] and Cc1ccc(CC2(O)CCN(CCOc3ccc(O)cc3)CC2)cc1 are within error of each other in parasite growth: 99.6 ± 19% for the first, 111 ± 35% for the second.

Going from O=C(NCCCCN1CCN(c2cccc(Cl)c2Cl)CC1)c1ccc2c(c1)Cc1ccccc1-2 to COc1ccc(S(=O)(=O)N2c3ccc(Cl)cc3[C@](O)(c3ccccc3Cl)[C@@H]2C(=O)N2CCC[C@H]2C(N)=O)cc1OC, the parasite growth rises from 92.71 ± 0.75% to 144 ± 26%.

Cc1ccc(O)c(N=Nc2ccccc2)n1 and Cc1ccc(=O)n(-c2ccccc2)c1 [Pirfenidone] are within error of each other in parasite growth: 92.5 ± 68% for the first, 128 ± 11% for the second.

Going from Cc1noc(NS(=O)(=O)c2cccc3c(N(C)C)cccc23)c1C to Cc1ccc2c(=O)c3ccccc3n(CCCN)c2c1C, the parasite growth falls from 59.8 ± 11% to less than 0%.

Going from Cn1cnnc1Sc1c([N+](=O)[O-])ncn1C to Cc1cc2nc3c(=O)[nH]c(=O)nc-3n(C)c2cc1C=O, the parasite growth falls from 131 ± 11% to 22.6 ± 1.9%.

First: COc1ccc([C@@H]2CNC(=O)C2)cc1OC1CCCC1 [(R)-(-)-Rolipram]
Second: CC1(C)Oc2ccc(C#N)cc2[C@H](N2CCCC2=O)[C@H]1O [Cromakalim]
The parasite growth of the first is lower: 106 ± 6% for the first, 127 ± 5.1% for the second.

First: COc1cc(N)c(Cl)cc1C(=O)CCC1CCN(CCNS(C)(=O)=O)CC1
Second: CC#CCOC(=O)C1=CCCN(C)C1 [Arecaidine but-2-ynyl ester tosylate]
The parasite growth of the first is lower: 74.1 ± 2.4% for the first, 144 ± 12% for the second.

Cc1ccccc1C(=O)c1ccc(Nc2ccc(Br)cc2N)cc1Cl and O=C1NN(C(=O)Nc2ccc(Br)cc2)[C@@H](c2ccccc2)[C@@H]1c1ccccc1 are within error of each other in parasite growth: 172 ± 48% for the first, 124.5 ± 1.1% for the second.

First: COc1cccc2c1C(=O)c1c(O)c3c(c(O)c1C2=O)C[C@@](O)(C(C)=O)C[C@@H]3O[C@H]1C[C@H](N)[C@H](O)[C@H](C)O1 [Daunorubicin hydrochloride]
Second: O=c1c(O)c(-c2ccc(O)c(O)c2)oc2cc(O)cc(O)c12 [Quercetin]
The parasite growth of the first is lower: less than 0% for the first, 180 ± 32% for the second.

Going from Cc1ccc2c(c1)C(=O)C1(O)CCN(c3ccccc3)C1=N2 (racemic) [(±)-Blebbistatin] to CC1=NN(c2ccccc2)C(=O)C1, the parasite growth falls from 161 ± 15% to 133 ± 8.7%.

N[C@@H](CSC(c1ccccc1)(c1ccccc1)c1ccccc1)C(=O)O [S-Trityl-L-cysteine] and NC(=O)N1c2ccccc2CC(O)c2ccccc21 (centres undefined) [Licarbazepine] are within error of each other in parasite growth: 118 ± 8.6% for the first, 122 ± 9.9% for the second.

Compared with CCCCCCCC/C=C\CCCCCCCC(N)=O [Oleamide], CCCCCCCCc1ccc(-c2ccc(C(=O)O)cc2)cc1 is higher in parasite growth: 74.8 ± 12% for the first, 111 ± 17% for the second.

O=C1NC(=O)c2cc(Nc3ccccc3)c(Nc3ccccc3)cc21 and O=C1CCC(N2C(=O)c3ccccc3C2=O)C(=O)N1 (centres undefined) [Thalidomide] are within error of each other in parasite growth: 176 ± 43% for the first, 151 ± 46% for the second.

Compared with O=c1c(-c2ccc(O)cc2)coc2cc(O)ccc12 [Daidzein], Oc1ccc(-c2nc(-c3ccc(F)cc3)c(-c3ccncc3)[nH]2)cc1 is lower in parasite growth: 77.8 ± 43% for the first, less than 0% for the second.

CCCC(=O)Nc1ncnc2c1ncn2[C@@H]1O[C@@H]2COP(=O)(O)O[C@H]2[C@H]1OC(=O)CCC [Dibutyryl-cAMP, sodium salt] and CCCc1c(OCC(O)COc2ccc3c(=O)cc(C(=O)O)oc3c2CCC)ccc(C(C)=O)c1O (centres undefined) are within error of each other in parasite growth: 125 ± 23% for the first, 96.9 ± 7.1% for the second.

Going from O=C(O)CC/C=C\C[C@H]1CO[C@@H](c2ccccc2Cl)O[C@H]1c1ccccc1O to Oc1cc(O)cc(/C=C/c2ccc(O)c(O)c2)c1 [Piceatannol], the parasite growth rises from 79.02 ± 0.65% to 145 ± 42%.

COc1ccc(Nc2nccc(NCCO)n2)cc1 [Cardiogenol C hydrochloride] and c1ccc2cc(C3=NCCN3)ncc2c1 [BU 226 hydrochloride] are within error of each other in parasite growth: 122 ± 4.2% for the first, 126 ± 3.6% for the second.

Compared with C[N+](C)(C)CC[N+]1(C)Cc2c(Cl)c(Cl)c(Cl)c(Cl)c2C1 [Chlorisondamine diiodide], CN(C)c1nc(N)c(C(=O)Nc2cccnc2)nc1Cl [ACDPP hydrochloride] is lower in parasite growth: 168 ± 14% for the first, 88.7 ± 3% for the second.

Compared with CC[C@H](C)C(=O)O[C@H]1C[C@H](O)C=C2C=C[C@H](C)[C@H](CC[C@@H](O)C[C@@H](O)CC(=O)O)[C@H]21 [Pravastatin sodium salt], CC(C)NCC(O)COc1ccc(COCCOC(C)C)cc1 (racemic) [(±)-Bisoprolol hemifumarate] is lower in parasite growth: 127 ± 9.5% for the first, 77.7 ± 0.94% for the second.

Compound Cn1ccc2cc3c(cc21)CCN3C(=O)Nc1cccnc1 has a parasite growth of 121 ± 17%.
